Results filed as inconclusive are left out. Calls of active or inactive are those of the source. Rule for the calls, unless noted: active = hit-call score of the fitted dose curve at least 0.9, where 1 is the maximum; inconclusive = response in the unintended direction; inactive = score below 0.9.
How the values were obtained:
[1] = TOX21_p53_BLA_p2_viability: Viability Assessment in the Tox21 HCT-116 p53 Agonism Beta-lactamase Assay, Phase 2 (AID 2283591);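 note: actives lower the ATP signal meaning cytotoxicity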
Outline: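 HCT-116 p53-bla cells (4000/well) rested 5 h at 37C, then received compounds in DMSO (217-fold dilution) for 16 h at 37C, 5% CO2. After the CCF4 read, CellTiter-Glo was added; ATP luminescence was read after 30 min at room temperature.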

[2] = target: Cellular tumor antigen p53 (Homo sapiens) (UniProt P04637); assay: TOX21_p53_BLA_p2_ratio: Tox21 HCT-116 p53 Agonism Beta-lactamase Assay, Ratio, Phase 2 (AID 2283592)
Chain of Cellular tumor antigen p53 (Homo sapiens) (P04637 whole entry, looked up): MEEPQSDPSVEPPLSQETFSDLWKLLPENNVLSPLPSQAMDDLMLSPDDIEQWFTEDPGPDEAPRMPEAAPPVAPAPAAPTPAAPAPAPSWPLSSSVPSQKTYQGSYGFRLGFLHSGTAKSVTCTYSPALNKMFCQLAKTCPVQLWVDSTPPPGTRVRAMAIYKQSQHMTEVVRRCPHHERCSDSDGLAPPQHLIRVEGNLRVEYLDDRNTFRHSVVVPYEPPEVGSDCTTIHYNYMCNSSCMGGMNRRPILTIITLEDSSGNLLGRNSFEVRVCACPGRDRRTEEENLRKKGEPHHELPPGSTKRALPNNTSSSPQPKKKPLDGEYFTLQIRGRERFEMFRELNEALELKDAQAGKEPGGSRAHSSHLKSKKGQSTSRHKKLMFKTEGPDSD
Outline: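 HCT-116 cells with p53-responsive beta-lactamase reporter, 4000 cells/well, preincubated 5 h, then compound in DMSO (217-fold dilution) for 16 h at 37C. CCF4-AM substrate 2 h at room temperature; 460/530 nm emission ratio fitted upward versus DMSO.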

[3] = TOX21_p53_BLA_p3_viability: Viability Assessment in the Tox21 HCT-116 p53 Agonism Beta-lactamase Assay, Phase 3 (AID 2283593)
Outline: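 HCT-116 cells (4000/well) rested 5 h at 37C, then got DMSO compounds by pin tool (217-fold dilution) for 16 h at 37C, 5% CO2. After the bla read, CellTiter-Glo was added and luminescence read at 30 min, room temperature.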

[4] = target: Cellular tumor antigen p53 (Homo sapiens) (UniProt P04637); assay: TOX21_p53_BLA_p3_ratio: Tox21 HCT-116 p53 Agonism Beta-lactamase Assay, Ratio, Phase 3 (AID 2283596)
Outline: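 HCT116 p53-bla cells (4000/well) given compound in DMSO (217-fold dilution) after 5 h, incubated 16 h at 37C. CCF4-AM substrate 2 h at room temperature; 460/530 nm emission ratio, gain fitted against DMSO.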

[5] = TOX21_p53_BLA_p4_viability: Viability Assessment in the Tox21 HCT-116 p53 Agonism Beta-lactamase Assay, Phase 4 (AID 2283597);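 note: hits lower the luminescence signal meaning cytotoxicity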
Outline: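 HCT-116 p53-bla cells, 4000/well, dosed after 5 h attachment and incubated 16 h at 37 °C, 5% CO2. Viability from CellTiter-Glo ATP luminescence after 30 min at room temperature, taken after the beta-lactamase read; loss of signal indicates cytotoxicity.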

[6] = target: Cellular tumor antigen p53 (Homo sapiens) (UniProt P04637); assay: TOX21_p53_BLA_p5_ratio: Tox21 HCT-116 p53 Agonism Beta-lactamase Assay, Ratio, Phase 5 (AID 2283599)
Outline: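 HCT-116 cells carrying a p53-inducible beta-lactamase reporter were seeded at 4000 cells/well and dosed after 5 h with compound in DMSO (217-fold dilution). After 16 h at 37C, CCF4-AM substrate was added for 2 h, and the 460/530 nm emission ratio was scored as gain-of-signal versus DMSO.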

[7] = TOX21_p53_BLA_p5_viability: Viability Assessment in the Tox21 HCT-116 p53 Agonism Beta-lactamase Assay, Phase 5 (AID 2283600)
Outline: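 HCT-116 p53 beta-lactamase reporter cells, 4000/well, were exposed to compound (pin transfer, 217-fold dilution) for 16 hours at 37C. Cellular ATP was read by CellTiter-Glo luminescence after 30 min at room temperature.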

[8] = target: Cellular tumor antigen p53 (Homo sapiens) (UniProt P04637); assay: TOX21_p53_BLA_p4_ratio: Tox21 HCT-116 p53 Agonism Beta-lactamase Assay, Ratio, Phase 4 (AID 2283601)
Outline: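 HCT116 cells carrying an inducible beta-lactamase reporter were plated at 4000 cells/well, rested 5 h, then exposed to compounds in DMSO (217-fold dilution) for 16 h at 37C. CCF4-AM substrate was loaded 2 h at room temperature; 460/530 nm emission ratio scored gain-of-signal versus DMSO.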

[9] = target: Thyroid hormone receptor alpha (Rattus norvegicus) + Thyroid hormone receptor beta (Rattus norvegicus) (UniProt P18113+P63059); assay: TOX21_TR_LUC_GH3_Antagonist_Followup: Tox21 GH3 Thyroid Hormone Receptor Antagonism Luciferase Follow-Up Assay (AID 2283942)
Outline: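 Rat pituitary GH3 cells with a TRα/TRβ-driven luciferase reporter, 5 h attachment, then 15 concentrations (92 uM to 5nM final) plus 1.0 nM T3 agonist, 24 h at 37C/5% CO2. ONE-Glo luminescence; signal change fitted against DMSO baseline.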

[10] = target: THRA (gene 7067) (UniProt P10827); assay: TOX21_TRA_COA_Antagonist_Followup_ratio: Tox21 Thyroid Hormone Receptor alpha Antagonism through Coactivator Recruitment Follow-Up Assay, Ratio (AID 2283953)
Chain of THRA (gene 7067) (P10827 whole entry, looked up, the tested form may be a part): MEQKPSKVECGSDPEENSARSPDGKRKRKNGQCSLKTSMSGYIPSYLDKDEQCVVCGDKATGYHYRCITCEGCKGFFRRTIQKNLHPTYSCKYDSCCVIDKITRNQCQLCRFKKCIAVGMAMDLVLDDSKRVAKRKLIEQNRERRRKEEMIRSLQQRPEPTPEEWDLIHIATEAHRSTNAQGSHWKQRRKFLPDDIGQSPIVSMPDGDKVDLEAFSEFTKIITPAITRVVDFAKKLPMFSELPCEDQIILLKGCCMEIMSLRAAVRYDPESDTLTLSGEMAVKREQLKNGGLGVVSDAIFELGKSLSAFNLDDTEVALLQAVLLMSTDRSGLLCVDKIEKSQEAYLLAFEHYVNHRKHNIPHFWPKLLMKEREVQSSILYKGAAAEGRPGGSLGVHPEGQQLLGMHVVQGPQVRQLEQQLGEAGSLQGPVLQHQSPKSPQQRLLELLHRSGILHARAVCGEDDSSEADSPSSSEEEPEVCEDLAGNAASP
Outline: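 520:495 nm emission ratio (excitation 340 nm) reports fluorescein-SRC-2 peptide recruitment to GST-TRα LBD by TR-FRET with Tb anti-GST antibody. Values were normalized to DMSO (0%) and T3 control wells (100%); loss of signal indicated antagonism.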

[11] = target: THRB (gene 7068) (UniProt P10828); assay: TOX21_TRB_BLA_Antagonist_Followup_ratio: Tox21 Thyroid Hormone Receptor beta Antagonism Beta-lactamase (BLA) Follow-Up Assay, Ratio (AID 2283958)
Chain of THRB (gene 7068) (P10828 whole entry, looked up, the tested form may be a part): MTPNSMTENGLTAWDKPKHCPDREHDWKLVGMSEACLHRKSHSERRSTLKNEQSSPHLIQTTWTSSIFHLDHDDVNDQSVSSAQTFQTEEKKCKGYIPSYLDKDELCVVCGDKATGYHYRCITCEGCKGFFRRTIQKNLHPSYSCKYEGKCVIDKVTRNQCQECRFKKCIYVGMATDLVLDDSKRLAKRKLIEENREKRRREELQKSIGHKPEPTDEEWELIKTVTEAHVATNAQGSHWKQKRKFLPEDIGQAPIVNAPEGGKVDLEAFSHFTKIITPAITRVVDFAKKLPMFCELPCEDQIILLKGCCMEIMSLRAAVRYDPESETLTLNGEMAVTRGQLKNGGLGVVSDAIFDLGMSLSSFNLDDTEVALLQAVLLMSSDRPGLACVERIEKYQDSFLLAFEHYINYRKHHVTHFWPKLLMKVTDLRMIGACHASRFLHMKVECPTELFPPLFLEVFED
Outline: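 HEK293T cells with a GAL4-TRb LBD fusion and UAS-bla reporter, 3,000 cells/well in phenol red-free DMEM with 2% charcoal-stripped FBS. Exposed 18 h at 37C to 11 concentrations in triplicate; CCF4 460:530 nm ratio after 2 h, DMSO-referenced.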

[12] = TOX21_TRB_BLA_Antagonist_Followup_viability: Viability Assessment in the Tox21 Thyroid Hormone Receptor beta Antagonism Beta-lactamase (BLA) Follow-Up Assay (AID 2283961)
Outline: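 HEK293T cells with GAL4-human TRβ LBD and UAS-bla reporter, 3,000 cells/well in 2% charcoal-stripped FBS medium; 11-point concentrations in triplicate, 18 h at 37C. Viability from ATP by CellTiter-Glo luminescence, 30 min RT, same plates.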

[13] = target: THRB (gene 7068) (UniProt P10828); assay: TOX21_TRB_COA_Antagonist_Followup_ratio: Tox21 Thyroid Hormone Receptor beta Antagonism through Coactivator Recruitment Follow-Up Assay, Ratio (AID 2283967)
Outline: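 Cell-free TR-FRET coactivator recruitment with GST-tagged TRβ LBD (5.0 nM) and fluorescein-labeled SRC-2 peptide (200 nM) detected by terbium anti-GST antibody (2 nM). The 520:495 nm emission ratio was normalized to DMSO (0%) and T3 (100%).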

[14] = target: Retinoic acid receptor RXR-alpha (Homo sapiens) (UniProt P19793); assay: TOX21_TR_RXR_BLA_Antagonist_Followup_ratio: Tox21 Thyroid Hormone Receptor beta Retinoid X Receptor alpha (RXRa) Antagonism Beta-lactamase (BLA) Follow-Up Assay, Ratio (AID 2283972)
Chain of Retinoic acid receptor RXR-alpha (Homo sapiens) (P19793 whole entry, looked up): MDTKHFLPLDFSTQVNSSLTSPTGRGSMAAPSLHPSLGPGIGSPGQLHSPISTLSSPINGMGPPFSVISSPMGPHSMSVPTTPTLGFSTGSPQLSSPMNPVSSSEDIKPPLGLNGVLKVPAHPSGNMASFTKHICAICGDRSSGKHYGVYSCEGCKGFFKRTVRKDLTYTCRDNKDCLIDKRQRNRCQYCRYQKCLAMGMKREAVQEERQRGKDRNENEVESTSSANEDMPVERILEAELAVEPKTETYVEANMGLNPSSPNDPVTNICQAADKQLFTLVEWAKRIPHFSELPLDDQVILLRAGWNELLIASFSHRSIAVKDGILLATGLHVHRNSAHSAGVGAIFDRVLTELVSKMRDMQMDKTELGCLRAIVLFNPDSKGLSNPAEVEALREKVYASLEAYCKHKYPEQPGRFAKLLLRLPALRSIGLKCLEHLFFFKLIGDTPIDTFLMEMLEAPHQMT
Outline: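 RXRa-UAS-bla HEK293T cells, 2,500/well in phenol red-free DMEM with 2% charcoal-stripped FBS, 5 h attachment, then compounds (11 concentrations, triplicate) for 16 h at 37C; FRET-B/GCCF4-AM substrate 2 h RT; 460:530 nm ratio, loss of signal vs DMSO.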

[15] = CCTE_Harrill_HTTr_Viability_MCF7: CCTE's 6-hour Cell Viability Assessment for the High-Throughput Transcriptomics (HTTr) Platform, in MCF-7 cells cultured in DMEM + 10% fetal bovine serum, Harrill Lab (AID 2284010; active = hit-call score of the fitted dose curve at least 0.9, where 1 is the maximum; inactive = score below 0.9)
Outline: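 MCF-7 cells in DMEM + 10% FBS, 384-well, exposed 6 h to an eight-point dilution series. Membrane integrity scored by high-content imaging of propidium iodide exclusion; bidirectional fit versus DMSO.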

[16] = TOX21_PR_BLA_Followup_Agonist_viability: Viability Assessment in the Tox21 HEK293 Progesterone Receptor (PR) Agonism Beta-lactamase Follow-Up Assay (AID 2283935);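 note: signal loss means lower viability so actives are cytotoxic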
Outline: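 PR-UAS-bla HEK293T cells in 2% charcoal-stripped FBS medium, plated 6 hr before compound addition, exposed 16 hr at 37C. Viability read by CellTiter-Glo ATP luminescence after 30 min at room temperature, in the same wells as the beta-lactamase readout.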

[17] = TOX21_PR_BLA_Followup_Antagonist_viability: Viability Assessment in the Tox21 HEK293 Progesterone Receptor (PR) Antagonism Beta-lactamase Follow-Up Assay (AID 2283936);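 note: hits lower the luminescence signal meaning cytotoxicity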
Outline: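 PR-UAS-bla HEK293T cells (3,000/well, 2% charcoal-stripped FBS) given compound plus R5020 agonist, 16 h at 37C. CellTiter-Glo added after bla read, 30 min at room temperature; luminescence loss indicates cytotoxicity.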

[18] = target: PGR (gene 5241) (UniProt P06401); assay: TOX21_PR_LUC_Followup_Antagonist: Tox21 HEK293 Progesterone Receptor (PR) Antagonism Luciferase Follow-Up Assay (AID 2283938);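 note: curve fitted upward as signal gain over DMSO baseline despite antagonist label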
Chain of PGR (gene 5241) (P06401 whole entry, looked up): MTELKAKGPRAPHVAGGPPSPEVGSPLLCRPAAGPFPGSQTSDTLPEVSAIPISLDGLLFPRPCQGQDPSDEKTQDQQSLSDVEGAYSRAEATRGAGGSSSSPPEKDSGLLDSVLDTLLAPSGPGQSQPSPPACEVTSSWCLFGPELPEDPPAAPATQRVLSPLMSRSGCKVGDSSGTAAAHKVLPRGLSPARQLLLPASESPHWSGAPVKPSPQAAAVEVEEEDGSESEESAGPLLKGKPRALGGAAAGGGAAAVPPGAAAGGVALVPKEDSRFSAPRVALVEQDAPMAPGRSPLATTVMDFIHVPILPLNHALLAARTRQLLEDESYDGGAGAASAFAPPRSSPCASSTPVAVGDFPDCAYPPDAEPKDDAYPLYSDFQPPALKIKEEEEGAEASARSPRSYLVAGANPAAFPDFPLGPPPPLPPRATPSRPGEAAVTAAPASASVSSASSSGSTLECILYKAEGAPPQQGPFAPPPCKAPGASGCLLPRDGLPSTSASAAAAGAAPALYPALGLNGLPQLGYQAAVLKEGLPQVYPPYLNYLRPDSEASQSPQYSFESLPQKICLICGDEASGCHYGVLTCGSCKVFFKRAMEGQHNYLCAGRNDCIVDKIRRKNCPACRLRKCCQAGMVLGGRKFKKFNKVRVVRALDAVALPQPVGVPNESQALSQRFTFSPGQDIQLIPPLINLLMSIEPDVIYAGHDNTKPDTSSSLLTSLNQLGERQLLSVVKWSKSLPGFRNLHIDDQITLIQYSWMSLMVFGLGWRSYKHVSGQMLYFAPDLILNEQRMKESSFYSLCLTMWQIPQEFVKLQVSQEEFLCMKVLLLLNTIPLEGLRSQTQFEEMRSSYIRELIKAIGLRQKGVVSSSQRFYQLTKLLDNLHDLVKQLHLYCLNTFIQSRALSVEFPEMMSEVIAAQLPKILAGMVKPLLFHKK
Outline: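 HEK293-PR-A-luc cells, 3,000/well, preincubated 5 h at 37C before compound addition in DMSO; 16 h compound exposure at 37C. ONE-Glo luciferase luminescence read after 30 min at room temperature, fitted relative to DMSO baseline.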

[19] = TOX21_PR_LUC_Followup_Antagonist_viability: Viability Assessment in the Tox21 HEK293 Progesterone Receptor (PR) Antagonism Luciferase Follow-Up Assay (AID 2283940)
Outline: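 HEK293-PR-A-luc cells kept in charcoal-stripped FBS medium were plated 5 h before compound addition, then exposed 16 h at 37C; viability read as cellular ATP by luciferase luminescence, loss of signal indicating cytotoxicity.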

[20] = TOX21_PR_LUC_Followup_Agonist_viability: Viability Assessment in the Tox21 HEK293 Progesterone Receptor (PR) Agonism Luciferase Follow-Up Assay (AID 2283941);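 note: loss of signal means cytotoxicity so actives lower viability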
Outline: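 HEK293-PR-A-luc cells, kept in 10% charcoal-stripped FBS medium, were treated with compounds for 16 h at 37C. Viability read as cellular ATP by luciferase-coupled luminescence; loss of signal indicates cytotoxicity.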

Measured: AC50

CCCCCOc1ccc(C2SC(=O)NC2=O)cc1OCC (stereo unspecified)
active: [11] 1.76 µM | [13] 10.8 µM
not listed: [14] | [15] | [16] | [17] | [18] | [19] | [20]
inactive: all other assays above

Cc1nc2ccccc2n1Cc1ccc(Cl)cc1
not listed: [9] | [15] | [16] | [17] | [18] | [19] | [20]
inactive: all other assays above

O=C1C(=O)c2ncccc2-c2cccnc21
inactive: [1] | [3] | [7] | [9] | [10] | [11] | [13] | [14]
active: [2] 1.01 µM | [4] 1.08 µM | [5] 5.12 µM | [6] 0.599 µM | [8] 0.96 µM | [12] 5.41 µM

CNC(=O)c1cc(Oc2ccc(NC(=O)Nc3ccc(Cl)c(C(F)(F)F)c3)cc2)ccn1
inactive: [1] | [3] | [5] | [7] | [8]
active: [2] 7.13 µM | [4] 5.52 µM | [6] 6.76 µM

Cc1cc(Nc2ccccc2C(=O)O)ccc1Cl
active: [2] 8.52 µM | [5] 31.9 µM | [6] 17.4 µM | [8] 23 µM | [11] 51.5 µM
not listed: [15] | [16] | [17] | [18] | [19] | [20]
inactive: all other assays above

CCC[C@@]1(CCc2ccccc2)CC(O)=C([C@H](CC)c2cccc(NS(=O)(=O)c3ccc(C(F)(F)F)cn3)c2)C(=O)O1
inactive: [1] | [2] | [3] | [4] | [5] | [6] | [7] | [8] | [11] | [12] | [14]

CC1(C)S[C@@H]2[C@H](NC(=O)[C@H](N)c3ccc(O)cc3)C(=O)N2[C@H]1C(=O)O
inactive: [1] | [2] | [3] | [4] | [5] | [6] | [7] | [8]

NC(N)=NCc1cccc(I)c1
not listed: [15] | [16] | [17] | [18] | [19] | [20]
inactive: all other assays above

Cc1nc2sccn2c(=O)c1CCN1CCC(=C(c2ccc(F)cc2)c2ccc(F)cc2)CC1
inactive: [4] | [6] | [7] | [8]
active: [1] 37.8 µM | [2] 36.5 µM | [3] 8.52 µM | [5] 23 µM

COc1cc(C)c(/C=C/C(C)=C/C=C/C(C)=C/C(=O)O)c(C)c1C
inactive: [1] | [3] | [4] | [5] | [7] | [8]
active: [2] 33.4 µM | [6] 36 µM

C[n+]1c2cc(N)ccc2cc2ccc(N)cc21 (tested in a mixture with another compound)
active: [2] 11.6 µM | [4] 9.45 µM | [6] 9.47 µM | [8] 6.18 µM | [9] 18.2 µM | [11] 36 µM | [14] 19.2 µM
inactive: [1] | [3] | [5] | [7] | [12]

Cc1c(N(C)CS(=O)(=O)O)c(=O)n(-c2ccccc2)n1C
inactive: [1] | [2] | [3] | [4] | [5] | [6] | [7] | [15]

Cc1cc(-n2c(=O)[nH]c(=O)n(C)c2=O)ccc1Oc1ccc(S(=O)(=O)C(F)(F)F)cc1
inactive: [1] | [2] | [3] | [4] | [5] | [6] | [7] | [8]

COc1ccc(Cl)cc1C(=O)NCCc1ccc(S(=O)(=O)NC(=O)NC2CCCCC2)cc1
inactive: [1] | [2] | [3] | [4] | [5] | [6] | [7] | [8] | [15]

N#C/C(=C1/SC[C@@H](c2ccc(Cl)cc2Cl)S1)n1ccnc1
inactive: [1] | [2] | [3] | [4] | [5] | [6] | [7] | [16] | [17] | [18] | [19]

COC(=O)C1=C(C)NC(C)=C(C(=O)OCC(C)=O)C1c1ccccc1[N+](=O)[O-] (stereo unspecified)
active: [18] 21.5 µM
not listed: [8] | [9] | [10] | [11] | [12] | [13] | [14] | [15]
inactive: all other assays above
